The full data set covers some 8,800 targets. This sample favours those with a hit. About 0.5% of all pairs of compound and target were hits.
What was measured:
Experiment in all cases: log2 fold change, soluble protein after heating vs DMSO (PISA); higher = thermal stabilisation; K562 lysate, 10 uM; active = over 0.2 and 3.5 SD of the protein, either way, in both replicates (recomputed)
[1] = compound: CN1CC[C@H](c2c(O)cc(O)c3c(=O)cc(-c4ccccc4Cl)oc23)[C@H](O)C1 [alvocidib]
Procedure, shortened: (§1)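 Log-two fold change in thermal stability relative to solvent controls is reported from duplicates. For each sample, crude K562 extract from dounce-homogenised pellets in PBS pH 7.4 with 1 mM MgCl2, at 1 mg/mL protein, was treated with 10 μM compound for 30 min. Aliquots heated for 3 min across 48°C-58°C were pooled, brought to 0.5% NP-40 at 4°C and cleared at 21,000xg for 90 min. The supernatant was quantified by TMTpro 16plex LC-MS/MS with channel sums equalised.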

[2] = compound: CN1CCc2c(c3ccccc3n2Cc2ccc(C(=O)NO)cc2)C1 [Tubastatin A]
Procedure, shortened: as §1

[3] = compound: CNC(=O)C1=CC=CC=C1NC2=NC(=NC=C2Cl)NC3=C(C=C(C=C3)N4CCOCC4)OC
Procedure, shortened: as §1

[4] = compound: CNC(=O)c1ccc(Nc2ncc(C(F)(F)F)c(NCc3nccnc3N(C)S(C)(=O)=O)n2)cc1 [defactinib]
Procedure, shortened: as §1

[5] = compound: CNc1nc(-c2ccc3c(N)n[nH]c3c2)cc(N2C[C@@H](C(=O)NC3CCCCC3)CC[C@H]2C)n1
Procedure, shortened: as §1

[6] = compound: COC(=O)N[C@@H](C)CNc1nccc(-c2cn(C(C)C)nc2-c2cc(Cl)cc(NS(C)(=O)=O)c2F)n1 [encorafenib]
Procedure, shortened: as §1

[7] = compound: COC(=O)[C@H](CCSC)NC(=O)C1=C(C=C(C=C1)NC[C@H](CS)N)C2=CC=CC=C2
Procedure, shortened: as §1

[8] = compound: COc1cc(Nc2ncc3c(n2)-c2ccc(Cl)cc2C(c2c(F)cccc2OC)=NC3)ccc1C(=O)O [alisertib]
Procedure, shortened: as §1

[9] = compound: COc1cc2nc(-c3cc(F)ccc3O)nc(N[C@@H]3CNC[C@H]3C(C)(C)O)c2cc1OC
Procedure, shortened: as §1

[10] = compound: COc1cc2ncnc(Nc3ccc(F)c(Cl)c3)c2cc1OCCCN1CCOCC1 [gefitinib]
Procedure, shortened: as §1

[11] = compound: CS(=O)(=O)CCNCc1ccc(-c2ccc3ncnc(Nc4ccc(OCc5cccc(F)c5)c(Cl)c4)c3c2)o1 [lapatinib]
Procedure, shortened: as §1

[12] = compound: CS(=O)(=O)N1CCN(Cc2cc3nc(-c4cccc5[nH]ncc45)nc(N4CCOCC4)c3s2)CC1 [pictilisib]
Procedure, shortened: as §1

[13] = compound: C[C@@H](Oc1cc(-c2cnn(C3CCNCC3)c2)cnc1N)c1c(Cl)ccc(F)c1Cl [crizotinib]
Procedure, shortened: as §1

[14] = compound: C[C@H](C1=CC=C(C=C1)C(=O)NC2=C3C=CNC3=NC=C2)N
Procedure, shortened: as §1

[15] = compound: C[C@H](Nc1ncnc2nc[nH]c12)c1cc2cccc(Cl)c2c(=O)n1-c1ccccc1 [duvelisib]
Procedure, shortened: as §1

[16] = compound: Cc1cc(Nc2cc(CN3CCOCC3)c3nc(C)c(Cc4ccc(Cl)cc4F)n3n2)n[nH]1 [gandotinib]
Procedure, shortened: as §1

[17] = compound: Cc1cc(Nc2cc(N3CCN(C)CC3)nc(Sc3ccc(NC(=O)C4CC4)cc3)n2)n[nH]1 [tozasertib]
Procedure, shortened: as §1

[18] = compound: Cc1ccc(-n2nc(C(C)(C)C)cc2NC(=O)Nc2ccc(OCCN3CCOCC3)c3ccccc23)cc1 [doramapimod]
Procedure, shortened: as §1

[19] = compound: Cc1ccc(NC(=O)c2ccc(CN3CC[C@H](N(C)C)C3)c(C(F)(F)F)c2)cc1Nc1nccc(-c2cncnc2)n1 [bafetinib]
Procedure, shortened: as §1

[20] = compound: Cc1cccc(CC(=O)N2CCc3c2ccc(-c2cn(C)c4ncnc(N)c24)c3F)n1
Procedure, shortened: as §1

Measured: log2 fold change

PRKRA (UniProt O75569)
UniProt O75569, sequence (O75569 whole entry, looked up): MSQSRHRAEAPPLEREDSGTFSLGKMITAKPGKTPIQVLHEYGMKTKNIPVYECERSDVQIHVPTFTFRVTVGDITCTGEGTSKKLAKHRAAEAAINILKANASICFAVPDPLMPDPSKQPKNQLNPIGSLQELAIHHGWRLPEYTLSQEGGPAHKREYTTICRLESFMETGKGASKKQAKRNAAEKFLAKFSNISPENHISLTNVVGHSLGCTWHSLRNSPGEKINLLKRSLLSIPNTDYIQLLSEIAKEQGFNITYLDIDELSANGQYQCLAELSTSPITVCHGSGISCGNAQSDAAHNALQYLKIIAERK
inactive: [1] 0.024 | [2] -0.254 | [3] 0.028 | [4] 0.02 | [5] -0.009 | [6] -0.001 | [7] 0.146 | [8] -0.019 | [9] -0.004 | [10] -0.006 | [11] 0.01 | [12] -0.003 | [13] -0.021 | [14] -0.017 | [15] 0 | [16] -0.094 | [17] -0.005 | [18] -0.01 | [19] -0.003 | [20] 0.032

PDE2A (UniProt O00408)
UniProt O00408, sequence (O00408 whole entry, looked up): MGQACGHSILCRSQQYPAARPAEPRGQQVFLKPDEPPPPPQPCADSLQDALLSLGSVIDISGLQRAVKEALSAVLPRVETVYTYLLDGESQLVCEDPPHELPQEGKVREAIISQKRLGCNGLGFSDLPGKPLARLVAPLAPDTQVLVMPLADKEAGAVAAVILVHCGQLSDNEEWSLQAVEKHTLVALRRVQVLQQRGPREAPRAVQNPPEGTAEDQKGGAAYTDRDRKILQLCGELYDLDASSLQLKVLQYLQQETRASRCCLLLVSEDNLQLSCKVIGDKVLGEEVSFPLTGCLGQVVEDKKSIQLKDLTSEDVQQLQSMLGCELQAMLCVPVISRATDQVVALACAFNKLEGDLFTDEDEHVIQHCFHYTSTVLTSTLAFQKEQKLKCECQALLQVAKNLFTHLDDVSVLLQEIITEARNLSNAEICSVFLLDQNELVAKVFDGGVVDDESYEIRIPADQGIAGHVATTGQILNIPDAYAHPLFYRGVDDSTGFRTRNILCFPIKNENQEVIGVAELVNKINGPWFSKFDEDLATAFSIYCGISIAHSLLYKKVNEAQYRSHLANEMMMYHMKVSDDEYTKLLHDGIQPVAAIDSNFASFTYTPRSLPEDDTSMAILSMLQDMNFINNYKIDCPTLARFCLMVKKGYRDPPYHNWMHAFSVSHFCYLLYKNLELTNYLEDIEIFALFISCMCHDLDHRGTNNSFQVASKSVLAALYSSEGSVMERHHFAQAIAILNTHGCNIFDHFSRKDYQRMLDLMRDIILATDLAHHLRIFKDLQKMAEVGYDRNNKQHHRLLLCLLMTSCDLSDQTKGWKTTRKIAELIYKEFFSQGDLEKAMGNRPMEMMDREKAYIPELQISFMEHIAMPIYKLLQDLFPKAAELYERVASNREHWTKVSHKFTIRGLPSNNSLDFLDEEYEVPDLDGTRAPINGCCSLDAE
inactive: [1] 0.038 | [2] 0.275 | [3] 0.044 | [4] -0.24 | [5] 0.028 | [6] 0.11 | [7] -0.019 | [8] 0.014 | [9] 0.048 | [10] -0.01 | [11] 0.005 | [12] 0 | [13] 0.074 | [14] 0.05 | [15] -0.042 | [16] 0.138 | [17] 0.049 | [18] -0.057 | [19] 0.051 | [20] 0.041

PLK1 (UniProt P53350)
inactive: [1] 0.059 | [2] -0.108 | [4] -0.268 | [5] 0.006 | [6] 0.097 | [7] -0.034 | [8] -0.003 | [9] -0.023 | [10] 0.003 | [11] -0.024 | [12] 0.013 | [13] -0.179 | [14] 0.168 | [15] 0.043 | [16] -0.088 | [17] 0.003 | [18] 0.03 | [19] -0.019 | [20] -0.055
active: [3] -0.347

PFDN2 (UniProt Q9UHV9)
UniProt Q9UHV9, sequence (Q9UHV9 whole entry, looked up): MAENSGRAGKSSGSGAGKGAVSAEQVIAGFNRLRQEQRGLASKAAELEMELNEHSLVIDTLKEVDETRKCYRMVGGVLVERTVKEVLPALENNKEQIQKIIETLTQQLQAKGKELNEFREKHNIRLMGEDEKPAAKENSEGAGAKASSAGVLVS
active: [14] 0.365
inactive: [1] 0.063 | [2] 0.01 | [3] -0.035 | [4] 0.026 | [5] -0.012 | [6] 0.05 | [7] -0.025 | [8] 0.033 | [9] 0.007 | [10] 0.012 | [11] -0.001 | [12] -0.017 | [13] 0.054 | [15] 0 | [16] -0.1 | [17] 0.053 | [18] 0.005 | [19] -0.064 | [20] -0.13

PMPCA (UniProt Q10713)
inactive: [1] -0.006 | [2] 0.049 | [3] -0.045 | [4] 0.004 | [5] -0.004 | [6] 0.001 | [7] 0.04 | [8] -0.03 | [9] 0.003 | [10] -0.02 | [11] -0.02 | [12] -0.043 | [13] -0.048 | [14] -0.053 | [15] 0.053 | [16] -0.004 | [17] 0.016 | [18] 0.079 | [19] 0.046 | [20] 0.025

PPIL2 (UniProt Q13356)
inactive: [1] -0.006 | [2] -0.1 | [3] -0.006 | [4] -0.024 | [5] 0.056 | [6] -0.004 | [7] 0.036 | [8] -0.018 | [9] 0.027 | [10] 0.005 | [11] -0.034 | [12] -0.014 | [13] -0.037 | [14] -0.011 | [15] -0.047 | [16] -0.019 | [17] 0.047 | [18] 0.043 | [19] -0.022 | [20] 0.054

PTPN2 (UniProt P17706)
UniProt P17706, sequence (P17706 whole entry, looked up): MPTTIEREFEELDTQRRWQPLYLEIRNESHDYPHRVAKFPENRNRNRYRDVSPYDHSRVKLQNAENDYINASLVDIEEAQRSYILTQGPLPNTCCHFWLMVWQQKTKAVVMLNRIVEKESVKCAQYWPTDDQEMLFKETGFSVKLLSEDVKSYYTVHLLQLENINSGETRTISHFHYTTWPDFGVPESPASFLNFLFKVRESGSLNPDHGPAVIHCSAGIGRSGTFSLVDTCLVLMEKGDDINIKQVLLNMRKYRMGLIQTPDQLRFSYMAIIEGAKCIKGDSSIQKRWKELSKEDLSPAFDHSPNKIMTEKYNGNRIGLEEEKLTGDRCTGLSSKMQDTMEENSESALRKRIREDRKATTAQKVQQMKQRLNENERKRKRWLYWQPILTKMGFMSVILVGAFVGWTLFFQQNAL
inactive: [1] -0.036 | [2] -0.115 | [3] 0.049 | [4] -0.008 | [5] 0.005 | [6] -0.035 | [7] 0.053 | [8] 0.052 | [9] -0.006 | [10] -0.006 | [11] -0.016 | [12] -0.01 | [13] -0.074 | [14] -0.084 | [15] -0.042 | [16] -0.013 | [17] -0.037 | [18] -0.012 | [19] -0.077 | [20] 0.071

PRAME (UniProt P78395)
inactive: [1] 0.034 | [2] -0.111 | [3] 0.024 | [4] 0.006 | [5] -0.006 | [6] -0.001 | [7] 0.13 | [8] 0.014 | [9] 0.009 | [10] -0.007 | [11] -0.012 | [12] -0.008 | [13] -0.08 | [14] -0.015 | [15] 0.005 | [16] -0.037 | [17] -0.013 | [18] 0.007 | [19] -0.062 | [20] 0.056

PTGR2 (UniProt Q8N8N7)
UniProt Q8N8N7, sequence (Q8N8N7 whole entry, looked up): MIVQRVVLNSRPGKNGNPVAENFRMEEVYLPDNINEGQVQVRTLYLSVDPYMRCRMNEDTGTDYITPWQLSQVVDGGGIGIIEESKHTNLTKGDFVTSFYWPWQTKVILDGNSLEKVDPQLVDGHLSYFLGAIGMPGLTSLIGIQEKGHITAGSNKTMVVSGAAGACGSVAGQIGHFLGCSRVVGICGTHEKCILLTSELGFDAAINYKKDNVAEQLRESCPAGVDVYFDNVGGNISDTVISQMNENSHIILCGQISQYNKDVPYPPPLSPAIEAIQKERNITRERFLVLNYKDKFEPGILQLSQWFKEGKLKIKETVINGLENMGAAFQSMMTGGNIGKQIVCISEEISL
active: [7] 0.694
inactive: [1] 0.018 | [2] -0.023 | [3] 0.02 | [4] 0.018 | [5] -0.021 | [6] -0.043 | [8] 0.014 | [9] 0.004 | [10] -0.007 | [11] -0.003 | [12] 0.014 | [13] -0.029 | [14] -0.04 | [15] 0.02 | [16] 0.01 | [17] 0.04 | [18] -0.04 | [19] -0.003 | [20] -0.004

PUS1 (UniProt Q9Y606)
UniProt Q9Y606, sequence (Q9Y606 whole entry, looked up): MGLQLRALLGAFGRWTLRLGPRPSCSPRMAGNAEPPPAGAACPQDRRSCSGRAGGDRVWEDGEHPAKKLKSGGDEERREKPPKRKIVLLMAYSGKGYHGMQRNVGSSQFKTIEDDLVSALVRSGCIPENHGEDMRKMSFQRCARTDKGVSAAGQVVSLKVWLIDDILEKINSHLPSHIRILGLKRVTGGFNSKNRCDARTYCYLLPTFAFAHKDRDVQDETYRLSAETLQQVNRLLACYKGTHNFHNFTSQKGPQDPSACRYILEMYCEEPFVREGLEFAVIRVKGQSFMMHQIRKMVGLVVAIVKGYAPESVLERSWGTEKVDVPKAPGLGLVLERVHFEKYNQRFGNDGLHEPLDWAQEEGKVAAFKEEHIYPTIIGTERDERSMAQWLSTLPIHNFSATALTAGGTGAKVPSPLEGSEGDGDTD
inactive: [1] -0.002 | [2] -0.049 | [3] -0.008 | [4] 0.002 | [5] -0.029 | [6] 0 | [7] 0.086 | [8] 0.005 | [9] 0.014 | [10] -0.019 | [11] -0.042 | [12] -0.058 | [13] -0.062 | [14] -0.006 | [15] 0.008 | [16] -0.033 | [17] 0.012 | [18] 0.006 | [19] -0.047 | [20] 0.027

PDPK1 (UniProt O15530)
active: [5] 0.501
inactive: [1] 0.009 | [2] -0.121 | [3] 0.107 | [4] 0.21 | [6] -0.019 | [7] 0.109 | [8] 0.153 | [9] 0.15 | [10] 0.016 | [11] -0.04 | [12] -0.051 | [13] 0.03 | [14] 0.262 | [15] -0.039 | [16] 0.092 | [17] -0.029 | [18] -0.012 | [19] -0.021 | [20] -0.211

PKP3 isoform 2 (UniProt Q9Y446)
UniProt Q9Y446, sequence (Q9Y446 whole entry, looked up): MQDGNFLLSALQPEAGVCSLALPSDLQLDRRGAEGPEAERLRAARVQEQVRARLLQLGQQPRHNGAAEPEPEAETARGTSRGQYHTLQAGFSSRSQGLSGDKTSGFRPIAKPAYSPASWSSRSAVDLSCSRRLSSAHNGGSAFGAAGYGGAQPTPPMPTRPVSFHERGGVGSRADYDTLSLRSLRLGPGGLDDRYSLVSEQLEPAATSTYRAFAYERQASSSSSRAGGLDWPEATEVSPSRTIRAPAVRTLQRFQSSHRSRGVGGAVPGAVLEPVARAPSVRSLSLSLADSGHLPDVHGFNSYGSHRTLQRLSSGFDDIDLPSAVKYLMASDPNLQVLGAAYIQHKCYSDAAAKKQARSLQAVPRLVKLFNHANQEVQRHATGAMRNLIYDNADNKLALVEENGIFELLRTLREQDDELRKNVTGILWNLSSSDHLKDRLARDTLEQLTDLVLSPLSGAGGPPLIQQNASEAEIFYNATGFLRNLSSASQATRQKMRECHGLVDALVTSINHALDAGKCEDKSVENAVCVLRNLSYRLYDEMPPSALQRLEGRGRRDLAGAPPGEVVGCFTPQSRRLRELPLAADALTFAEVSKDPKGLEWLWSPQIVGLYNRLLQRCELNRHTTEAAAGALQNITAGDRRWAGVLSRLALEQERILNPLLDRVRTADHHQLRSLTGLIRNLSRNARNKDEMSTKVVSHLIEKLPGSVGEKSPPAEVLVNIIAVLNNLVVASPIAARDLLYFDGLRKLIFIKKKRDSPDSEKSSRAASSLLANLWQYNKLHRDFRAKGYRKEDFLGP
inactive: [1] -0.011 | [2] -0.126 | [3] 0.067 | [4] 0.035 | [5] 0.017 | [6] 0.098 | [7] 0.095 | [8] 0.019 | [9] 0.031 | [10] -0.018 | [11] -0.007 | [12] -0.004 | [13] 0.043 | [14] -0.024 | [15] -0.048 | [16] 0.04 | [17] -0.039 | [18] 0.08 | [19] -0.085 | [20] 0.027

PTGS1 isoform 6 (UniProt P23219)
UniProt P23219, sequence (P23219 whole entry, looked up): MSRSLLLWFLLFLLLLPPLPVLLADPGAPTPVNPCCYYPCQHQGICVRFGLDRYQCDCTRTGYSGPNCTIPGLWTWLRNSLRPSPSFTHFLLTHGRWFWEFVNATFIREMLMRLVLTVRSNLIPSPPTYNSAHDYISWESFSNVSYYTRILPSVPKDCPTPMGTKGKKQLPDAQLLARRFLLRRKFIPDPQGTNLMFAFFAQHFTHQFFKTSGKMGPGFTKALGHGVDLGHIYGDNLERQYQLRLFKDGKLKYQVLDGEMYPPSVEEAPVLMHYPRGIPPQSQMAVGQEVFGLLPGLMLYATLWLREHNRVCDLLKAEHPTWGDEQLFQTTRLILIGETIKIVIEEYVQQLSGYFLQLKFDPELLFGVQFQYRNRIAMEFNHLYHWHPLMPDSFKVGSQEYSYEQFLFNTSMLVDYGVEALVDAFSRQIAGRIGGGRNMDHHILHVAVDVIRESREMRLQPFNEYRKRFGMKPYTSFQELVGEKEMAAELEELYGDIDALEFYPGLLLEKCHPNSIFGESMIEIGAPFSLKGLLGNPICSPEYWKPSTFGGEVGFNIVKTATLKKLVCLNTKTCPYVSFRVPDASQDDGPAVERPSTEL
inactive: [1] -0.154 | [2] 0.023 | [3] -0.052 | [4] -0.119 | [5] -0.057 | [6] -0.008 | [7] 0.027 | [8] -0.051 | [9] 0.021 | [10] -0.011 | [11] 0.004 | [12] -0.068 | [13] 0.007 | [15] -0.001 | [16] 0.109 | [17] 0.029 | [18] 0.036 | [19] -0.079 | [20] 0.093
active: [14] -0.236

PES1 (UniProt O00541)
UniProt O00541, sequence (O00541 whole entry, looked up): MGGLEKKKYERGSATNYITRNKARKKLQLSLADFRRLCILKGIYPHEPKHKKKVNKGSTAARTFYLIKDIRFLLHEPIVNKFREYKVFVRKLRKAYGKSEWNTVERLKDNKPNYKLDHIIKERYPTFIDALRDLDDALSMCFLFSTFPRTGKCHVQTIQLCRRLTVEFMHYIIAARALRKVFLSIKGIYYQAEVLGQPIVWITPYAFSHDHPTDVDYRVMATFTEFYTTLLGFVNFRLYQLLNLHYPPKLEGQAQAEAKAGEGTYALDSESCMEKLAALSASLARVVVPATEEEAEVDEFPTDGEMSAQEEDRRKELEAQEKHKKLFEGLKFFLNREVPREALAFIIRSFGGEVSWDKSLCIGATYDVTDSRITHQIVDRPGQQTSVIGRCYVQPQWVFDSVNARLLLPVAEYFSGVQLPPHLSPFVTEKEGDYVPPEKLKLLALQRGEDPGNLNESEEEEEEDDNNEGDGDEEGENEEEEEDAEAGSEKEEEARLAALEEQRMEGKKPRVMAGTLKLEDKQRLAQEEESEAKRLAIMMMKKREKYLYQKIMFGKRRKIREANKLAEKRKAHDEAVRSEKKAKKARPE
active: [7] 0.35
inactive: [1] -0.017 | [2] -0.044 | [3] 0.05 | [4] 0.005 | [5] 0.017 | [6] 0.006 | [8] 0.028 | [9] -0.003 | [10] 0.007 | [11] 0.006 | [12] 0.005 | [13] -0.001 | [14] -0.027 | [15] 0.01 | [16] -0.025 | [17] 0.004 | [18] -0.021 | [19] -0.014 | [20] 0.064

PLEKHF1 (UniProt Q96S99)
inactive: [1] -0.001 | [2] -0.051 | [3] 0.058 | [4] -0.007 | [5] -0.033 | [6] -0.025 | [7] -0.009 | [8] -0.008 | [9] -0.001 | [10] 0.007 | [11] -0.022 | [12] -0.016 | [13] -0.021 | [14] -0.043 | [15] 0.058 | [16] 0.023 | [17] 0.02 | [18] 0.016 | [19] 0.013 | [20] 0.026

PRKAR2A (UniProt P13861)
UniProt P13861, sequence (P13861 whole entry, looked up): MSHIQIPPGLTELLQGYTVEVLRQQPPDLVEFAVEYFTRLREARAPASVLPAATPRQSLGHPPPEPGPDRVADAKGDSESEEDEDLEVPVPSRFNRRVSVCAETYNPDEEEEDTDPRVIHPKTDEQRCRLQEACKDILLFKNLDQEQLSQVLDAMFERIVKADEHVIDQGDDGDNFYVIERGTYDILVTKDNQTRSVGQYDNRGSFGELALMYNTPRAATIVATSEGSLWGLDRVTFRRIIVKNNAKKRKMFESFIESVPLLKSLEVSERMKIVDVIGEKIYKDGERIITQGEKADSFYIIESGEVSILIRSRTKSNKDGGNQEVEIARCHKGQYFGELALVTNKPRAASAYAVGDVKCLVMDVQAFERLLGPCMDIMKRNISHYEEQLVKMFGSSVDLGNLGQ
inactive: [1] -0.028 | [2] -0.019 | [3] -0.176 | [4] -0.085 | [5] -0.017 | [6] 0.037 | [7] 0.142 | [8] 0.002 | [9] -0.062 | [10] 0.024 | [11] 0.036 | [12] -0.094 | [13] 0.013 | [14] 0.006 | [15] -0.025 | [17] 0.015 | [18] 0.036 | [19] -0.026 | [20] 0.031
active: [16] -0.232

From the supplement of paper PMC10849652
